This passage reports growth results from PubChem BioAssay (NCI).

Some test systems named below: NCI-H23 lung; NCI-H226 lung; NCI-H322M lung; HOP-62 NSCLC; NCI-H460 lung; HOP-92 NSCLC; A549/ATCC NSCLC; 786-0 renal; COLO 205 colon; DU-145 prostate; K-562 leukemia; MALME-3M melanoma; MDA-MB-231 breast; RXF 393 renal; SF-268 CNS; SF-295 CNS; SF-539 CNS; M14 melanoma; UACC-257 melanoma.
Common to all, as to test: NCI-60 one-dose screen, 48 h (100 = growth as untreated, 0 = no growth, -100 = all killed)
Common to all, as to conditions: 10 µM unless noted

The panel holds about 83,000 compounds, 20% with a hit somewhere; the sample as a whole holds those more often.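 Cell lines were cultured in 96-well plates, exposed to a single compound concentration, and assessed for percent growth 48 hours later.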 Unmarked numbers belong to inactive results. The source made the active and inactive calls. Rule for the calls: active = growth percent below 10; inactive = the rest.

On to `CCCCOP(=O)(OCCCC)C(C(=O)OCC)C(CC(=O)OCC)C(=O)OCC` (configuration not stated), for which the growth in the test on NCI-H23 lung was 134%; in the test on NCI-H226 lung, 99.1%; in the test on NCI-H322M lung, 107%; in the test on HOP-62 NSCLC it was 104%; in the test on NCI-H460 lung, 109%; in the test with HOP-92 NSCLC, 48.4%. The growth is 103% with A549/ATCC NSCLC; 106% in the test with 786-0 renal; 107% in the test on COLO 205 colon; 122% in the test on DU-145 prostate; 109% in the test on K-562 leukemia; 125% in the test with MALME-3M melanoma. Further, the growth in the test with MDA-MB-231 breast is 100%; with RXF 393 renal, 93.4%; in the test with SF-268 CNS, 109%; with SF-295 CNS, 101%; in the test with SF-539 CNS, 91.4%; with M14 melanoma, 114%.
Turning to `C[C@H](C(=O)N[C@@H](Cc1ccc(-c2ccccc2)cc1)C(=O)NC1CC(C)(C)NC(C)(C)C1)c1ccc(-c2ccccc2)c(F)c1`, the growth in the test with NCI-H23 lung was -42% (active); in the test on NCI-H226 lung, -26.7% (active); with NCI-H322M lung, -34% (active); in the test on HOP-62 NSCLC, -67.4% (active); with NCI-H460 lung, -76.4% (active); in the test with HOP-92 NSCLC it was -69.7% (active). For the same molecule, the growth is -76.9% (active) with A549/ATCC NSCLC; -88.6% (active) in the test on 786-0 renal; -81.8% (active) in the test with COLO 205 colon; -89.3% (active) in the test with DU-145 prostate; -53.7% (active) with K-562 leukemia; -77.4% (active) in the test with MALME-3M melanoma. For the same molecule, the growth with MDA-MB-231 breast is -53.6% (active); with RXF 393 renal, -55.6% (active); in the test on SF-268 CNS, -58.1% (active); in the test with SF-295 CNS, -54.5% (active); with SF-539 CNS, -78.6% (active); with UACC-257 melanoma, -62.9% (active). Further, the growth in the test on M14 melanoma is -79.2% (active).
As to `O=C1/C(=C/c2cccc(Cl)c2)CCc2ccccc21`, the growth in the test with NCI-H23 lung is 101%; in the test with NCI-H226 lung, 98.5%; with NCI-H322M lung, 98.5%; in the test with HOP-62 NSCLC, 105%; in the test on NCI-H460 lung, 107%; with HOP-92 NSCLC it was 72.6%. Further, the growth is 90.2% in the test with A549/ATCC NSCLC; 94.8% in the test with 786-0 renal; 111% with COLO 205 colon; 106% in the test on DU-145 prostate; 46.4% in the test on K-562 leukemia; 100% with MALME-3M melanoma. Further, the growth in the test with MDA-MB-231 breast was 98.9%; in the test with RXF 393 renal, 110%; with SF-268 CNS, 99.4%; in the test with SF-295 CNS, 85.5%; in the test with SF-539 CNS, 103%; in the test with M14 melanoma it was 103%.
`COc1cccc(/C=C2\Cc3ccccc3C2=O)c1`: the growth in the test with NCI-H23 lung is 106%; in the test with NCI-H226 lung it was 107%; in the test with NCI-H322M lung, 110%; in the test with HOP-62 NSCLC, 96.4%; with NCI-H460 lung, 105%; in the test on HOP-92 NSCLC, 85.7%. For the same molecule, the growth in the test on A549/ATCC NSCLC was 87%; in the test on 786-0 renal it was 101%; in the test with COLO 205 colon, 115%; in the test on DU-145 prostate, 104%; with K-562 leukemia it was 93.8%; in the test with MALME-3M melanoma, 97%. Further, the growth is 104% in the test with MDA-MB-231 breast; 103% with RXF 393 renal; 109% in the test with SF-268 CNS; 94.6% in the test on SF-295 CNS; 101% in the test on SF-539 CNS; 109% in the test on M14 melanoma.
Take `CCCCCCCCCCCCCCCCCC1=NC(C)(CO)CO1` (configuration not stated): the growth in the test with NCI-H23 lung was 98.2%; in the test on NCI-H226 lung, 91.1%; with NCI-H322M lung it was 90.4%; in the test on HOP-62 NSCLC, 95.9%; in the test with NCI-H460 lung it was 103%; with HOP-92 NSCLC, 79.8%. For the same molecule, the growth with A549/ATCC NSCLC was 89.6%; in the test with 786-0 renal it was 92.3%; in the test on COLO 205 colon, 101%; in the test with DU-145 prostate, 102%; in the test on K-562 leukemia it was 80.7%; in the test with MALME-3M melanoma, 91.5%. For the same molecule, the growth with MDA-MB-231 breast was 88.8%; in the test on RXF 393 renal it was 102%; with SF-268 CNS, 98.6%; in the test on SF-295 CNS, 88.5%; in the test on SF-539 CNS it was 97.7%; in the test with M14 melanoma it was 95.8%.
Regarding `COc1cc2c(cc1OC)C(CC1(O)CCCCC1)N(S(=O)(=O)c1ccc(C)cc1)CC2` (configuration not stated), the growth with NCI-H23 lung was 29.3% [100 µM]; in the test with NCI-H226 lung it was 57.6% [100 µM]; in the test with NCI-H322M lung, 57.8% [100 µM]; with HOP-62 NSCLC it was 79.3% [100 µM]; with NCI-H460 lung, 8.16% [100 µM] (active); with HOP-92 NSCLC it was -10.6% [100 µM] (active). Besides, the growth is 20.9% [100 µM] in the test on A549/ATCC NSCLC; 29.7% [100 µM] with 786-0 renal; 1.18% [100 µM] (active) in the test with COLO 205 colon; 32.3% [100 µM] in the test on DU-145 prostate; 10.8% [100 µM] in the test on K-562 leukemia; 18.9% [100 µM] in the test on MALME-3M melanoma. Moreover, the growth in the test with MDA-MB-231 breast was 40.8% [100 µM]; with RXF 393 renal, 48.9% [100 µM]; in the test on SF-268 CNS it was 26.3% [100 µM]; with SF-295 CNS, 3.6% [100 µM] (active); in the test with UACC-257 melanoma, 22.4% [100 µM]; in the test with M14 melanoma, 13% [100 µM].
In the case of `COC(=O)[C@H](Cc1cnc[nH]1)NC(=O)[C@@H](NC(=O)Nc1cc(C(F)(F)F)cc(C(F)(F)F)c1)C(C)C`, the growth was -70.6% [100 µM] (active) in the test on NCI-H23 lung; -44.1% [100 µM] (active) in the test on NCI-H226 lung; -94.9% [100 µM] (active) with NCI-H322M lung; -92.5% [100 µM] (active) with HOP-62 NSCLC; -42.5% [100 µM] (active) in the test on NCI-H460 lung; -96.7% [100 µM] (active) in the test with HOP-92 NSCLC. For the same molecule, the growth with A549/ATCC NSCLC was -70.8% [100 µM] (active); in the test on 786-0 renal, -90.7% [100 µM] (active); with COLO 205 colon, -82.6% [100 µM] (active); in the test with DU-145 prostate, -100% [100 µM] (active); with K-562 leukemia, -46% [100 µM] (active); in the test with MALME-3M melanoma, -94.4% [100 µM] (active). Further, the growth was -95.9% [100 µM] (active) in the test with MDA-MB-231 breast; -89.3% [100 µM] (active) in the test on RXF 393 renal; -92.7% [100 µM] (active) with SF-268 CNS; -95.7% [100 µM] (active) in the test on SF-539 CNS; -87.6% [100 µM] (active) with UACC-257 melanoma; -89% [100 µM] (active) in the test on M14 melanoma.
